Hit rate of the full screen: of about 290,000 compounds, fewer than 10 were called active. Roughly 3% stayed inconclusive and do not appear here. Not all results are given here. Unmarked numbers belong to inactive results. Calls come from the whole dose curve; as a rule, active = well fitted curve in the direction sought with a large enough effect in the polarisation (not every such curve was filed as active); inconclusive = small, poorly fitted or top-dose-only effect, or effect the other way, or a change in a side signal; inactive = no such curve, though single readings can be large or run the other way; the % refers to the polarisation.
experiment: qHTS Assay for Inhibitors Targeting the Menin-MLL Interaction in MLL Related Leukemias: Competition With Fluorescein Labeled MLL-derived Peptide; conditions: Fluorescence polarization, fluorescein-MLL peptide displacement from menin; series mostly up to 61.4 µM; FP activity change: at the top concentration; note: % of control where 0% means no effect
Source text: qHTS Assay for Inhibitors Targeting the Menin-MLL Interaction in MLL Related Leukemias NIH Chemical Genomics Center [NCGC] NIH Molecular Libraries Probe Centers Network [MLPCN] MLPCN Grant: MH084875-01A1 Assay Submitter (PI): Jolanta Grembecka, Tomasz Cierpicki, University of Virginia Translocations of the MLL (Mixed Lineage Leukemia) gene are frequently found in human leukemias affecting both children and adults. Fusion of MLL to one of more than 60 genes results in generation of oncogenic proteins upregulating Hox genes, which are vital to blood cell development. Patients harboring fusion of the MLL gene suffer from aggressive leukemias and respond poorly to available therapies. All of the oncogenic fusion proteins have a preserved N-terminal fragment of MLL that has been identified to interact with menin. It has been recently discovered that association with menin is critical to the leukemogenic activity of the MLL fusion oncoproteins. Selective targeting of the menin-MLL interaction could provide an attractive therapeutic approach to develop novel drugs for MLL-related leukemias. Small molecules blocking the menin-MLL interaction should reverse the oncogenic potential of MLL fusion proteins. We have developed and optimized a fluorescence polarization-based assay for the identification of Menin-MLL inhibitors. The assay was run employing two different MLL-derived peptides. The present assay uses a 12 amino acid peptide labeled with fluorescein at its N-terminus. This peptide consists of the menin high affinity binding motif from MLL and is potently bound by menin. Another peptide with a mutated sequence, labeled with Texas Red, was used in parallel as a less stringent screen for inhibitors.
The Menin protein, the MLL-wild type (w.t.) derived peptide (N-terminal 12 amino acids), the MLL-derived peptide labeled with Texas Red and the MLL-w.t. peptide labeled with Fluorescein were kindly supplied by laboratory of Dr. Jolanta Grembecka, University of Virginia. All protein and peptide solutions were stored in single use aliquots at -80C. The Eu3+ Cyrptate-conjugated mouse monoclonal antibody anti-6 Histidine (Eu3+-AB) and the Streptavidin-XL665 conjugate (XL665) were purchased from Cisbio International (Bedford, MA). All antibody and XL665 conjugate solution stocks were stored in single use aliquots at -20C. The Buffer components for all assays were purchased from Sigma-Aldrich (St. Louis, MO) and Invitrogen (Carlsbad, CA). FP Assay Reagents: 1. FP reaction buffer: 50 mM Tris-HCl pH 7.5, 50 mM NaCl, 1mM DTT. Before use, 0.05% BSA is added. 2. Menin protein, MLL-w.t. labeled with fluorescein, MLL-mutant peptide labeled with texas red. Stored in singe use aliquots at -80C. 3. MLL-w.t. unlabeled peptide as positive control: 10 uM final in FP buffer. FP Assay Procedure: 1. Prepare Menin at 200 nM, MLL-w.t.-fluorescein at 25 nM, and MLL-mutant-texas red at 50 nM mixture in FP buffer. 2. Prepare Menin at 200 nM, MLL-w.t.-fluorescein at 25 nM, MLL-mutant-texas red at 50 nM, and 10 uM MLL-w.t. unlabeled mixture in FP buffer. 3. Prepare MLL-w.t.-fluorescein at 25 nM and MLL-mutant-texas red at 50 nM mixture in FP buffer. 3. Dispense 4 ul per well of reagent in step 1 in columns 2, 4 - 48 in a black 1536 well plate, dispense 4 ul per well of reagents from steps 2 and 3 in columns 1 and 3 respectively. Incubate plate at ambient for 15 minutes. 4. Transfer 23 nl per well of compound to plate and incubate at ambient for 1 hr. 5. Read fluorescence polarization for each label using the PerkinElmer Envision. Envision protocol for fluorescein: FITC FP Dual Enh Mirror, Excitation filter 480, Emission filter (1) P-pol 535, Emission filter (2) S-pol 535 Envision protocol for texas red: FP Dual Enh Mirror, Excitation filter 555, Emission filter (1) P-pol 632, Emission filter (2) S-pol 632

Compared with CC(C)(C)c1ccc(Cn2nnc3c(=O)[nH]c(C4CCCN(C(=O)c5ccco5)C4)nc32)cc1 (stereo not drawn), COc1cccc(OCc2cc(C(=O)N3CCN(C(=O)c4ccco4)CC3)no2)c1 is higher in “FP activity change” value: 2.29% for the first, 6.94% for the second.

First: C/C=C/C=N/NC(=O)c1ccncc1
Second: COc1ccc(NC2CCCN(C(=O)c3ccncc3)C2)cc1 (stereo not drawn)
The “FP activity change” value of the first is higher: -2.94% for the first, -4.31% for the second.

First: CCC(=O)Nc1nc(C)c(C(=O)Nc2cccc(Cl)c2)s1
Second: CN(CC(=O)Nc1ccc(Cl)cc1)C(=O)CNC(=O)c1ccc2ccccc2c1
The “FP activity change” value of the first is lower: -0.766% for the first, -0.426% for the second.

Going from COC(=O)c1ccc(CN2C(=O)NC(c3ccccc3)(c3ccccc3)C2=O)o1 to CN(Cc1ccccc1)C(=O)c1ccc(COc2ccccc2)cc1, the “FP activity change” value falls from -3.74% to -7.59%.

Compared with O=C(Nc1nnc(-c2ccccc2F)s1)c1ccccc1F, Cc1ccc(N(Cc2ccccc2O)C(=O)c2ccccc2F)cc1 is lower in “FP activity change” value: 0.841% for the first, -5.27% for the second.

Going from S=c1[nH]c(-c2cccs2)cn1-c1ccccc1 to Cc1ccccc1NC(=O)CCOc1ccccc1, the “FP activity change” value rises from -10% to 0.005%.

Compared with Cc1ccc(-c2csc(N3CCN(c4cc5c(cc4Cl)nc(-c4ccncc4)n5CCOCCO)CC3)n2)cc1, Cc1ccc(-c2nc(-c3ccncc3)no2)c(C)c1 is lower in “FP activity change” value: -0.208% for the first, -1.78% for the second.

Compared with CCOc1ccc(-n2c(SCC(=O)OC)nc3sc4c(c3c2=O)CCN(C)C4)cc1, Cc1cc(CNC(=O)C2CCC(=O)N(CCc3ccc(Cl)cc3)C2)no1 (stereo not drawn) is lower in “FP activity change” value: 6.86% for the first, 4.02% for the second.

Going from COC(=O)c1ccc(Nc2ncnc3sccc23)cc1 to Cc1ccc(NC(=O)Nc2cccnc2)cc1, the “FP activity change” value falls from 3.91% to -1.76%.

First: Cc1ccccc1NC(=S)NC(=O)Cc1ccc(Cl)cc1
Second: COc1ccc(NC(=O)N2CCCC2C(=O)NCc2ccccc2Cl)cc1 (stereo not drawn)
The “FP activity change” value of the first is higher: -2.56% for the first, -7.57% for the second.

Going from O=C(NCCCO)c1cc2c([nH]c3ccccc32)c(-c2ccc(F)cc2)n1 to CN(CCO)c1ccc(/C=N/Nc2nncc3ccccc23)cc1, the “FP activity change” value falls from -0.599% to -4.23%.

First: O=C1CCC([N+](=O)[O-])C(c2ccccc2Br)N1 (stereo not drawn)
Second: CN1C(=O)CN2CCc3ccccc3C2c2cc(Cl)ccc21 (stereo not drawn)
The “FP activity change” value of the first is higher: -0.866% for the first, -5.51% for the second.

First: CSc1nnc2ccc(-c3ccc(C)cc3)nn12
Second: Cc1ccc(C(=O)c2coc3ccc(O)c(CN(C)C)c23)cc1
The “FP activity change” value of the first is higher: 3.46% for the first, -0.231% for the second.

Compared with CC1(C(=O)NCCc2c[nH]c3ccccc23)C=CC2(CCCCC2)N1C(=O)c1ccccc1 (stereo not drawn), COc1cccc2cc(C(N)=O)/c(=N\NC(=O)c3ccccc3)oc12 is higher in “FP activity change” value: 0.914% for the first, 3.41% for the second.

First: Cc1ccc(O)c(NC(=O)c2cc(-c3ccco3)on2)c1
Second: C/C(=N\NC(=O)c1ccoc1C)c1ccccc1O
The “FP activity change” value of the first is higher: 11% for the first, -0.0656% for the second.

Going from Cc1ccc(SCC(CC(C)C)N2CCN(CCc3ccccc3)CCC2=O)cc1 (stereo not drawn) to O=C1CCN(Cc2ccccc2)CCN1[C@H](CSc1ccccc1)c1ccccc1, the “FP activity change” value falls from 4.19% to 0.158%.

Compared with NS(=O)(=O)c1ccc(CCNC(=O)c2nc(CS(=O)(=O)c3ccc(Cl)cc3)no2)cc1, O=C(COc1ccc(S(=O)(=O)Nc2cccc(C(F)(F)F)c2)cc1)N1CCOCC1 is higher in “FP activity change” value: -0.948% for the first, 3.89% for the second.

Going from CS(=O)(=O)N(CC(=O)N1CCCCCC1)c1cccc(Cl)c1Cl to Cc1cccc(C(=O)OC(C)CN2CCCC2)c1 (stereo not drawn), the “FP activity change” value rises from -2.08% to 5.39%.

Going from O=C(NCCCN1CCOCC1)C1CCCN(S(=O)(=O)N2CCCCC2)C1 (stereo not drawn) to O=C(CCN1CCCO1)N1CCCC(N2CCN(c3cccc(C(F)(F)F)c3)CC2)C1 (stereo not drawn), the “FP activity change” value rises from 0.555% to 3.51%.

First: Cc1cc(F)ccc1N1CCC(N2CCN(C)C(CCO)C2)CC1 (stereo not drawn)
Second: O=C(CSc1nnnn1C1CCCC1)N1CCCCC1
The “FP activity change” value of the first is lower: -7.47% for the first, 0.177% for the second.

Compared with Cc1cn([C@H]2CC(F)[C@@H](CO)O2)c(=O)[nH]c1=O (stereo partly drawn), CC(=O)Nc1ccc(NC(=O)CC2CCCC2)cc1 is higher in “FP activity change” value: -4.2% for the first, 8.07% for the second.

Compared with C=C1C(=CC=C2CCC[C@@]3(C)[C@@H]2CC[C@H]3[C@H](C)CCCC(C)C)C[C@@H](O)C[C@@H]1O, C[C@@H]1CC[C@@]2(OC1)O[C@H]1C[C@H]3[C@@H]4CC=C5C[C@@H](O)[C@H](O)C[C@]5(C)C4CC[C@]3(C)[C@H]1[C@@H]2C (stereo partly drawn) is lower in “FP activity change” value: 9.09% for the first, -14.6% for the second.

Going from COc1cccc(NC(=O)C2C(c3ccccc3)C2(Cl)Cl)c1 (stereo not drawn) to COc1ccc(-c2n[nH]c(C)c2-c2ccccc2OC)c(O)c1, the “FP activity change” value falls from -0.0582% to -3.47%.

First: CC(C)c1ccc(NC(=O)Cn2ncc3ccccc32)cc1
Second: CN(CCc1ccccc1)c1ccc([N+](=O)[O-])cn1
The “FP activity change” value of the first is lower: -5.91% for the first, -0.677% for the second.

Compared with CC(C)(C)OC(=O)NC(Cc1ccccc1)C(=O)NC(CSC1CCCCO1)C(=O)NN (stereo not drawn), COCCNc1cc(-c2ccccc2)nc2cc(-c3cccc(F)c3)nn12 is higher in “FP activity change” value: -3.74% for the first, 2.42% for the second.

Compared with COc1ccc(OC)c(/C(C)=N\NC(=O)c2cc3cc(Cl)ccc3n2C)c1, COc1c(O)c2c(=O)cc(OC)c3c4c(OC)cc(=O)c5c(O)c(OC)c6c(c(c1C[C@@](C)(O)[C@H]6C(C)=O)c23)c54 is lower in “FP activity change” value: 4.34% for the first, -8.66% for the second.

CCCC[C@]12Cc3cc(OC)c(OC)cc3C(O1)C1=C(CC3(CCCCC3)OC1=O)O2 showed an FP activity change of 0.345% [at 11.7 µM].
